The experiment relates to Aedes aegypti larvae. In words: larval motility relative to same well at 0 h (fraction); higher = more motile (less active compound), active = 0.4 or less. To be noted: 10 µM. A digest of the protocol: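 Aedes aegypti larvae, hatched in pond salt solution with yeast at 25 °C and collected after 18–24 h, were dispensed at about 10 per well (100 µL) in 96-well plates. Compounds were tested at 10 µM, 1% v/v DMSO, with solvent and larvicide control wells on each plate. INVAPP movies (200 frames, 100 ms intervals) were recorded at 0, 2 and 24 h. Relative motility is each well's score divided by its 0 h score, median of three independent larval batches.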

Unmarked numbers belong to inactive results.

On to `COc1ccc(NS(=O)(=O)c2ccc(Cl)s2)cn1`, for which the larval motility runs as follows: (2 h) 0.931; (24 h) 1.43.
The corresponding values for `Cc1cc(Nc2ccc(F)cc2)nc(SCc2nc3ccccc3[nH]2)n1` are 0.661 and 0.622.
The corresponding values for `Cc1nc2ccc(Oc3ccccc3)cc2c2c1CCN2CCc1ccccc1` are 0.607 and 0.774.
Consider `CC(C)c1cc2c(cc1S(=O)(=O)O)[C@@]1(C)CCC[C@@](C)(C(=O)O)[C@@H]1CC2`, for which the larval motility (2 h) was 0.784 and the larval motility (24 h) was 0.697.
In the same order, the values of `NC(=O)c1nccn([C@@H]2O[C@H](CO)[C@@H](O)[C@H]2O)c1=O` are 0.824 and 1.16.
Consider `CC(C)n1cnc2c(NCc3ccccc3)nc(NCc3ccccc3)nc21`, for which the larval motility was 1.3 (2 h) and 1.42 (24 h).
The corresponding values for `CN(C)CCNC(=O)c1cccc2cccnc12` are 0.941 and 0.825.
With `CCOC(=O)/C=C/[C@H](C[C@@H]1CCNC1=O)NC(=O)[C@@H](CC(=O)[C@@H](NC(=O)c1cc(C)on1)C(C)C)Cc1ccc(F)cc1`, the larval motility by setting is: (2 h) 1.26; (24 h) 1.09.
The corresponding values for `c1ccc(Cn2c(-c3ccccn3)nc3ccccc32)cc1` are 1.19 and 1.02.
In the case of `CC(Oc1ccc(Cl)cc1Cl)C(=O)NCc1ccc2c(c1)OCO2` (stereo unspecified), the larval motility runs as follows: (2 h) 0.508; (24 h) 0.902.
In the same order, the values of `O=C(Nc1[nH]c(=O)ncc1F)c1ccccc1` are 0.527 and 0.773.
In the same order, the values of `Clc1ccc(Cn2c(CN3CCCC3)nc3ccccc32)cc1` are 1.09 and 1.28.
In the same order, the values of `O=C(/C=C\n1cnc(-c2cc(C(F)(F)F)cc(C(F)(F)F)c2)n1)NNc1ccccn1` are 1.12 and 1.17.
Consider `CONC(=N)c1ccc(-c2ccc(-c3ccc(C(=N)NOC)cc3)o2)cc1`, for which the larval motility reads like this: (2 h) 0.699; (24 h) 2.2.
The corresponding values for `COc1ccc2sc3c(c2c1)NC(C)CNC3=O` (stereo unspecified) are 0.748 and 0.959.
The corresponding values for `Cc1cc(O)c2c(c1)C(=O)c1c(I)c(O)c(I)c(O)c1C2=O` are 0.851 and 1.08.
In the case of `N=c1n(CCN2CCCCC2)c2ccccc2n1CC(O)COc1ccc(Cl)cc1Cl` (stereo unspecified), the larval motility was 1.02 (2 h) and 0.502 (24 h).
In the same order, the values of `O=C(Nc1nnc(-c2ccc(Cl)cc2)o1)c1ccc(F)cc1` are 1.18 and 0.816.
With `COc1cc(NC(=O)CN2C(=O)NC(c3ccccc3)(c3ccccc3)C2=O)cc(OC)c1`, the larval motility runs as follows: (2 h) 0.866; (24 h) 1.08.
The corresponding values for `N#Cc1cc([N+](=O)[O-])ccc1Oc1ccccc1Cl` are 1.05 and 1.15.
Take `CC(=O)Nc1cc(NS(=O)(=O)c2ccc(Cl)cc2)cc2c(Cl)n[nH]c12`: the larval motility reads like this: (2 h) 0.744; (24 h) 0.752.
Take `CC[C@H](CO)Nc1nc(NCc2ccccc2)c2ncn(C(C)C)c2n1`: the larval motility by setting is: (2 h) 0.799; (24 h) 0.755.
On to `Cc1cc(C2CCCCC2)n(O)c(=O)c1`, for which the larval motility is 0.66 (2 h) and 1.09 (24 h).
Take `OB1OCc2cc(Cl)ccc21`: the larval motility by setting is: (2 h) 0.664; (24 h) 1.04.
The corresponding values for `CCc1nc2ccc(Cl)cn2c1C(=O)NCc1ccc(N2CCC(c3ccc(OC(F)(F)F)cc3)CC2)cc1` are 0.959 and 0.891.
The corresponding values for `Nc1nc(-c2ccccc2)nc2c1ncn2[C@@H]1O[C@H](COS(=O)(=O)NC(=O)c2ccccc2O)[C@@H](O)[C@H]1O` are 0.842 and 1.04.
In the case of `Nc1nc(-c2ccccc2)nc2[nH]nc(Nc3ccc(C(F)(F)F)cc3)c12`, the larval motility runs as follows: (2 h) 0.791; (24 h) 0.591.
The corresponding values for `C=C(C)[C@@H]1CC[C@]2(C(=O)O)CC[C@]3(C)[C@H](CC[C@@H]4[C@@]5(C)CC[C@H](O)C(C)(C)[C@@H]5CC[C@]43C)[C@@H]12` are 1.08 and 1.18.
